This passage reports max response and outcome results from PubChem BioAssay (NCATS).

Molecules are shown by their SMILES. Inconclusive results are not listed. Calls of active or inactive are those of the source. The call rests on the fitted dose curve; in most records, active means well fitted inhibition curve with a large enough effect; inconclusive means small, poorly fitted or top-dose-only effect; inactive means flat fitted curve, though single readings scatter. *1 amine or outer side, *2 acyl side, *3 side chain or, on linkers, in order; H or OH if unused. Where a SMILES comes first, the peptide text is derived from it. [ ]: non-standard residue; d: D form. The star is where a group is joined. ξ: configuration not given here. X9 = CCC(C)(N*)C(=O)C1CC[C@@H](C(=O)N[C@@H](Cc2ccccc2)C(=O)NCC(=O)O)N1; X8 = O=C([C@@H]1CC(O)CN1[*:1])[*:2]; aIle = CC[C@@H](C)[C@H](N)C(=O)O; Thr(3ξ) = CC(O)[C@H](N)C(=O)O; βNA = c1ccc2cc(N*)ccc2c1; Cbz = O=C(OCc1ccccc1)*; ξIva = CCC(C)(N)C(=O)O; Aib = CC(C)(N)C(=O)O
On the % scale 0 is the no-effect control and ±100 the full control effect.

The assay relates to HEK293. In words: Cytotoxic Profiling of Annotated Libraries Using Quantitative High-Throughput Screening (AID 1296008). Further: nearly all actives have a fitted effect of over 60% in size. To be noted: Five cell lines viability, CellTiter-Glo ATP luminescence, 48-72 h; max response: active compounds read low. From the text: Cell-based phenotypic screening is a commonly used approach to discover biological pathways, novel drug targets, chemical probes and high-quality hit-to-lead molecules. Many hits identified from high-throughput screening campaign are ruled out through a series of follow-up potency, selectivity/specificity, and cytotoxicity assays. Prioritization of molecules with little or no cytotoxicity for a more in-depth downstream evaluation influence the future direction of projects, so cytotoxicity profiling of the screening libraries at early stage is essential for increasing the likelihood of candidate success. […] For the annotated library, we also examined the primary targets and mechanistic pathways regularly associated with cell death. To our knowledge, this is the first study to use high-throughput screening to profile large libraries for cytotoxicity assessment in both normal and cancer cell lines. In summary, the results generated here constitutes a valuable resource for the scientific community and provides insight on identifying cytotoxic compounds with particular mechanisms of action, and prioritizing compounds with suitable cytotoxicity profile for further evaluation.
A pintool (Kalypsys) was used to transfer 23 nL of compound solution to the 1536-well assay plates. After 48 or 72 hr incubation at 37 degree Celsius, 5% CO2 and 95% humidity, 2.5 uL of CellTiter-Glo (Promega) was dispensed into each well using a dispenser (Aspect Automation, St. Paul, MN) with solenoid valves (Lee Valves, Westbrook CT). Plates were left at room temperature for 10 min before imaging the ATP-coupled luminescence using a ViewLux microplate imager (PerkinElmer, Waltham, MA).
As for `CC(C)=C1CC2[C@](C)(CC[C@@H](OC(=O)C3(C)OC3C)[C@@]2(C)O)CC1=O` (stereo not given in full), the max response is 4.03% (inactive).
For the compound `CC[C@@H](C)[C@H](NC(=O)C(C)(C)NC(=O)[C@H](CCC(N)=O)NC(=O)C(C)(CC)NC(=O)[C@H](Cc1c[nH]c2ccccc12)NC(C)=O)C(=O)N[C@H](C(=O)NC(C)(C)C(=O)N[C@@H](CC(C)C)C(=O)NC(C)(C)C(=O)N1CCC[C@H]1C(=O)N[C@@H](CCC(N)=O)C(=O)NC(C)(C)C(=O)N1CC(O)C[C@H]1C(=O)NC(C)(CC)C(=O)C1CC[C@@H](C(=O)N[C@@H](Cc2ccccc2)C(=O)NCC(=O)O)N1)C(C)O` (stereo not given in full) (Ac-W[ξIva]Q[Aib][aIle][Thr(3ξ)][Aib]L[Aib]PQ[Aib][X8]-X9), the max response was -13.1% (inactive).
As to `C=C1CC[C@]2(C(=O)O[C@@H]3O[C@H](CO)[C@@H](O)[C@H](O)[C@H]3O)CC[C@]3(C)C(=CCC4[C@@]5(C)C[C@H](O)[C@@H](O[C@@H]6O[C@H](C(=O)O)[C@@H](O)[C@H](O)[C@H]6O)[C@](C)(C=O)C5CC[C@]43C)C2C1` (stereo not given in full), the max response was -16.5% (inactive).
Same read-out and setting: in the case of `CC(=O)OC(C)(C)/C=C/C(=O)[C@](C)(O)C1[C@H](O)C[C@@]2(C)[C@@H]3CC=C4[C@@H](C[C@H](O[C@@H]5O[C@H](CO)[C@@H](O)[C@H](O)[C@H]5O)C(=O)C4(C)C)[C@]3(C)C(=O)C[C@]12C` (stereo not given in full) it was -17.8% (inactive); in that of `C=C1CC/C=C(/CO)C(=O)C[C@@H]2[C@@H]1C[C@@]2(C)COC(C)=O`, -4.3% (inactive); in that of `CC[C@H]1OC(=O)[C@H](C)[C@@H](O[C@H]2C[C@@](C)(OC)[C@@H](O)[C@H](C)O2)C(C)[C@@H](O[C@@H]2O[C@H](C)C[C@H](N(C)C)[C@H]2O)[C@](C)(O)C[C@@H](C)CN(C)[C@H](C)[C@@H](O)[C@]1(C)O` (stereo not given in full), 1.9% (inactive).
Still for that read-out and setting: as for `CC(=O)Nc1cccc2c1c(Sc1ccc(Cl)cc1)c(C)n2CC(=O)O`, the figure is 1.56% (inactive).
Consider `CCC(C)/C=C(C)/C=C/C1=CC2=C(Cl)C(=O)C(C)(OC(C)=O)C(=O)C2=CN1CCCCC(N)C(=O)O` (stereo not given), for which the max response is 3.25% (inactive).
With `COc1cc(/C=C/C(=O)O[C@H]2C[C@@H]3C(C(=O)O)=CO[C@@H](O[C@@H]4O[C@H](CO)[C@@H](O)[C@H](O)[C@H]4O)[C@@H]3[C@H]2C)ccc1O`, the call was inactive.
Turning to `CC1C2=CC(=O)OC2(O)CC2C1C(OC(=O)c1ccccc1)C(OC(=O)c1ccccc1)C1(O)C2(C)CCC(O)C1(C)C(=O)O` (stereo not given), the max response is 3.81% (inactive).
Regarding `O=C(O)CC1(O)C(=O)Nc2ccccc21` (stereo not given), the compound was classed as inactive.
Consider `C/C=C(\C)C(=O)OC[C@H]1O[C@@H](O[C@H]2[C@@H](O[C@H]3O[C@H](COC(=O)/C(C)=C/C)[C@@H](O)[C@H](O)[C@H]3O[C@@H]3O[C@H](CO)[C@@H](O)[C@H](OC(=O)/C(C)=C/C)[C@H]3O)O[C@H](COC(=O)/C(C)=C/C)[C@@H](O)[C@@H]2O)[C@H](O)[C@@H](O)[C@@H]1O`, for which the max response was -5.26% (inactive).
The same measure, in the same setting: as for `N[C@@H](CCNCc1ccc(Cl)cc1)C(=O)N1CCCCC1`, the figure is 2.57% (inactive).
For the compound `C[C@H]1CCN2C[C@]34C[C@@]5(C(=O)Nc6c5ccc5c6OC=CC(C)(C)O5)C(C)(C)C3C[C@]12C(=O)N4C` (stereo not given in full), the max response was -13.2% (inactive).
As to `COc1cc(C)c(C(=O)O[C@@H]2[C@H](O)[C@@H](CO)O[C@H]2n2ccc(=O)[nH]c2=O)c(OC)c1`, the max response was 3.08% (inactive).
Regarding `CC(=O)OC1CCC2(C)C(CCC3(C)C2CC=C2C4CC(C)(C)CCC4(C)CCC23C)C1(C)C(=O)O` (stereo not given), the call was inactive.
Take `CC1=C2C(=O)C=C(CO)C2[C@H]2OC(=O)[C@H](C)[C@@H]2[C@@H](OC(=O)Cc2ccc(O)cc2)C1` (stereo not given in full): the max response is -2.2% (inactive).
The same measure, in the same setting: in the case of `C=C1CC2C3(C)C(O)CC(=O)C(C)(C)C3C(O)C(OC(C)=O)C2(C)C2C(=O)OC(C)(C(=O)OC)C(=O)C12C` (stereo not given) it was -2.76% (inactive).
Take `CC1=C[C@H]2[C@@H](CC1=O)[C@H](C)C[C@H](O)[C@H]2C(C)C`: the max response was -24.5% (inactive).
As to `COc1cc(/C=C/CO[C@@H]2O[C@H](CO)[C@@H](O)[C@H](O)[C@H]2O)cc(OC)c1O[C@@H]1O[C@H](CO)[C@@H](O)[C@H](O)[C@H]1O`, the max response is -7.31% (inactive).
`CC(O)C1CCC2C3CCC4CC(OC5OC(C(=O)O)C(O)C(O)C5O)CCC4(C)C3CCC12C` (stereo not given): the max response is -10.1% (inactive).
For the compound `C=C1[C@H](OC(C)=O)[C@H]2[C@@H](OC(=O)c3ccccc3)[C@@H](C)C[C@]2(O)[C@@H](OC(C)=O)[C@H](C)/C=C/C(C)(C)C(=O)[C@H](OC(C)=O)[C@H]1OC(C)=O`, the max response was -5.03% (inactive).
On the same count and under the same terms, in the case of `CC(C)CC(NC(=O)OCc1ccccc1)C(=O)NC(CC(C)C)C(=O)NC(CCC(=O)O)C(=O)Nc1ccc2ccccc2c1` (stereo not drawn) (Cbz-Leu-Leu-Glu-βNA; configuration not given here) it was -0.688% (inactive).
The same measure, in the same setting: as for `CC1(C)C(=O)CCC2(C)C1C(O)C=C1COC(=O)C12O` (stereo not given), the figure is -3.58% (inactive); as for `COc1ccc(-n2c(SCC#N)nc3sc4c(c3c2=O)CCCC4)cc1`, 3.85% (inactive).
Still for that read-out and setting: as for `COc1cc2c(cc1O)C(c1ccc(O)cc1)C(C)C(C)C2` (stereo not given), the figure is -21.2% (inactive); as for `CC1(C)C2CC[C@]3(C)C(C(=O)C=C4[C@H]5C[C@@](C)(C(=O)O)CC[C@]5(C)CC[C@]43C)[C@@]2(C)CC[C@@H]1O` (stereo not given in full), -0.352% (inactive).
Turning to `CC(O)/C=C/C1(O)C(C)C(O)C(O[C@@H]2O[C@H](CO)[C@@H](O)[C@H](O)[C@H]2O)CC1(C)C` (stereo not given in full), the max response is -15.2% (inactive).
The same measure, in the same setting: as for `CC(=O)O[C@@H]1C(O)C[C@@]2(C)C(CC[C@@H](C)C23Cc2c(O)cc4c(c2O3)CNC4=O)C1(C)C` (stereo not given in full), the figure is 1.81% (inactive).
Same read-out and setting: as for `C=C(C(=O)O)[C@@H]1CC[C@@]2(C)CCC[C@@](C)(O)[C@@H]2C1`, the figure is -3.93% (inactive); as for `NC(N)=NCCC[C@H](NC(=O)c1sccc1NS(=O)(=O)c1cccc2nsnc12)C(=O)O`, -1.44% (inactive).
Consider `CCOC(=O)COc1ccc2c(c1)C[C@@H](NC[C@H](O)c1cccc(Cl)c1)CC2`, for which the max response was 4.31% (inactive).
On the same count and under the same terms, as for `C[C@]1(O)CC[C@@H]2C(C(=O)O)=CO[C@@H](O[C@@H]3O[C@H](COC(=O)/C=C/c4ccc(O)c(O)c4)[C@@H](O)[C@H](O)[C@H]3O)[C@@H]21`, the figure is 0.933% (inactive); as for `CC(C)C1NC(=O)CNC(=O)C2CCCN2C(=O)C(Cc2c[nH]c3ccccc23)NC(=O)CNC(=O)C(Cc2ccc(O)cc2)NC(=O)CNC1=O` (stereo not given) (cyclo(GVGYGWP); configuration not given here), 3.25% (inactive).
As to `O=C(OC[C@H]1O[C@H](O[C@H]2CO[C@H](CO)[C@@H](O)[C@@H]2O)[C@H](O)[C@@H](O)[C@H]1O)c1ccccc1`, the result was inactive.
On to `CC1(C)C(=O)N2c3ccccc3C(O)(CC(C(=O)O)n3cnc4ccccc4c3=O)C2N1O` (stereo not given), for which the max response is -0.978% (inactive).
Same read-out and setting: in the case of `CC1CC=C2C1CC1(O)C(=O)CC2(C)C1(C)CO` (stereo not given) it was -7.63% (inactive).
`CC(=O)OC1CC2(C)C(CCC(C)C23Cc2c(O)cc4c(c2O3)CNC4=O)C(C)(C)C1O` (stereo not given): the compound was classed as inactive.
Same read-out and setting: as for `COc1cccc(CNc2ccc(S(=O)(=O)Nc3nc4ccccc4s3)cc2)c1O`, the entry is “inactive”.
Consider `C=C[C@@]1(C)CCC2=C([C@H]1OC(C)=O)[C@H](OC(C)=O)CC1[C@](C)(C(=O)OC)CC[C@H](OC(C)=O)[C@]21C` (stereo not given in full), for which the max response is 0.95% (inactive).
